Assay results published in PubChem BioAssay AID1566 (Sanford-Burnham Center for Chemical Genomics, 2009).
Out of some 290,000 compounds screened, about 1,800 (0.62%) were called active. No stated cut-off is given here; in the data, active means inhibition above about 50%; inactive means the rest. Many of the other results were omitted from the sample, so actives are more common in it than they were.

Test: NOD2 signaling inhibitors, cell-based, luminescence, uHTS, HEK293 (AID 1566)
Conditions: HEK293 NOD2/NF-kB luciferase reporter, at 4 µM, hits give high values

inhibition, inactive:
CCOC(=O)C1CCN(S(=O)(=O)c2c(C)n(C)c(=O)n(C)c2=O)CC1 -0.5%
CCc1ccc(S(=O)(=O)NCc2cn3ccsc3n2)s1 13.4%
CCc1noc(C)c1C(=O)OCC(=O)NC(=O)c1ccccc1 2.8%
Cc1ccccc1-c1cn(-c2ccccc2)c(=S)[nH]1 -47.3%
O=C(Nc1cccc(-n2cccn2)c1)C1CCCN(Cc2ccc(C#CCCO)cc2)C1 (centres undefined) -17.7%
Cc1ncc(CO)c(/C=N/NC(=O)c2ccc(O)cc2)c1O -8.9%
Cc1ccc(S(=O)(=O)Nc2ccccc2-c2ccccc2)cc1 -12.5%
Cc1onc(-c2ccccc2Cl)c1C(=O)N1CCCCC1C(=O)O (centres undefined) 8%
COc1ccc(S(=O)(=O)N(C)c2ccc(C(=O)N3CCN(c4ccccc4)CC3)cc2)cc1OC 7.6%
CNC(C)C#Cc1ccc2c(=O)c3c(OC)cccc3oc2c1 (centres undefined) -33.5%
Cc1ccc(NS(=O)(=O)c2cc(NC(=O)c3cc(=O)[nH]c(=O)[nH]3)ccc2Cl)c(C)c1 22.6%
CSc1ccccc1OCc1cc(C(=O)N2CCSCC2)no1 -40.6%
CC(C)(C)OC(=O)N1CCC(c2cc(=O)n3[nH]c(-c4ccc(Cl)cc4)cc3n2)CC1 8%
CC(C)(C(N)=O)N1CCN(c2ncc(C(F)(F)F)cc2Cl)CC1 9.3%
Cc1ccc(S(=O)(=O)N2CCCCC2)cc1NC(=O)CSc1ncnc2ccccc12 -36.1%
c1cc[n+](CCC[n+]2ccccc2)cc1 11.7%
CCCn1ncc(CN2CCC(Oc3ccc(C(=O)N4CCCC4)cc3)CC2)c1C -37.8%
CC1=C(C(=O)OCc2ccccc2)C(c2cccc([N+](=O)[O-])c2)NC(=O)N1CCCCCC(=O)O (centres undefined) 10.6%
C/C(Cn1nnc([N+](=O)[O-])n1)=N\NC(=O)c1ccc(O)cc1 37.7%
CCCCCCCC(=O)NC(Nc1ccc(S(N)(=O)=O)cc1)C(Cl)(Cl)Cl (centres undefined) 22.9%
